PubChem BioAssay (NCI)
The panel holds about 79,000 compounds, 15% with a hit somewhere; the sample as a whole holds those more often. Cut-off read from the data, not from the text of the source: active = growth inhibition above about 70%; inactive = the rest.

Tests used:
[1] = NCI Yeast Anticancer Drug Screen. Data for the rad50 strain (AID 155);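 note: 0% = growth of vehicle-only cultures of the same strain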; details: S. cerevisiae rad50 strain growth inhibition; at 50.0 µM; active compounds read high
Method in brief: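 Compounds were tested on a yeast strain with an engineered DNA damage repair alteration; the reported value is growth inhibition normalised to vehicle treatment.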

[2] = NCI Yeast Anticancer Drug Screen. Data for the mec2-1 strain (AID 157); details: S. cerevisiae mec2-1 strain, at 50.0 µM, active compounds read high
Method in brief: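 Cells of the genetically defined mec2-1 yeast strain are incubated with test compound. Inhibition of growth is calculated against vehicle-treated controls.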

[3] = NCI Yeast Anticancer Drug Screen. Data for the sgs1 mgt1 strain (AID 161);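 note: 0% = growth of cultures given vehicle only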; details: S. cerevisiae sgs1 mgt1 strain, at 50.0 µM, active compounds read high
Method in brief: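 Test agents were incubated with a DNA-repair-mutant yeast strain. Growth was then read and compared against vehicle-treated controls.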

[4] = NCI Yeast Anticancer Drug Screen. Data for the cln2 rad14 strain (AID 165);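 note: 0% = growth equal to vehicle treated cultures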; details: S. cerevisiae cln2 rad14 strain, at 50.0 µM, active compounds read high
Method in brief: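 The screen exposed genetically defined yeast (cln2 rad14) to test compounds and scored growth inhibition relative to vehicle-treated controls.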

[5] = NCI Yeast Anticancer Drug Screen. Data for the bub3 strain (AID 167); details: S. cerevisiae bub3 mutant strain, at 50.0 µM, active compounds read high
Method in brief: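 Growth of a checkpoint-deficient yeast mutant is measured after compound exposure. Values represent inhibition relative to vehicle.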

[6] = NCI Yeast Anticancer Drug Screen. Data for the mlh1 rad18 strain (AID 175); details: S. cerevisiae mlh1 rad18 strain growth inhibition; at 50.0 µM; active compounds read high
Method in brief: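 Compound-treated yeast growth, normalised to vehicle controls. Strain bears defined DNA repair mutations.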

Measured: growth inhibition

CC(=O)CC(=O)Nc1cccc(C)n1
inactive: [1] -0.4% | [2] -9.95% | [3] -14.3% | [4] 3.8% | [5] 6.25% | [6] 7.25%

COC1=CCC=C(C(C)(C)C)C1
inactive: [1] -45.8% | [2] -22.6% | [3] -10.5% | [4] -32.1% | [5] -12.2% | [6] 21.7%

NCCC1([N+](=O)[O-])CCNCC1
inactive: [1] 1.9% | [2] -7.2% | [3] -6.15% | [4] -14.7% | [5] -5.3% | [6] 14.6%

COc1cc(C(=O)N2C3C4CCC(C)(OC4(C)C)C32)cc(OC)c1OC (stereo not given)
inactive: [1] 18.4% | [2] -15.4% | [3] 2.8% | [4] 10.2% | [5] 6% | [6] -8.9%

CC(=O)NC(Cc1cccc2ccccc12)C(=O)O (stereo not given)
inactive: [1] 0.55% | [2] -6.15% | [3] -0.05% | [4] -2% | [5] 2.6% | [6] -6.45%

Cc1cc2nc3ccc(O)cc3[n+](C)c2cc1N
inactive: [1] 57.7% | [2] 28.6% | [3] 31.6% | [4] 31.1% | [5] 15.9% | [6] 26.3%

CN(C)c1ccc(C=C2c3ccccc3-c3ccccc32)cc1
inactive: [1] -10.8% | [2] -1.35% | [3] 7.75% | [4] -80.9% | [5] 0.9% | [6] 9.1%

CC(C)/C=C1\CCC(CN2CCCC2)C1=O (stereo not given)
inactive: [1] 61.5% | [2] 34.6% | [3] 48.5% | [4] 44.5% | [5] 40.7% | [6] 63.5%

CCCCCCC(=O)/C=C/c1ccccc1OC
inactive: [1] 9.15% | [2] -12.2% | [3] -3.55% | [4] -20.4% | [5] 2.3% | [6] -14.1%

CC(CO)CCNc1ncnc2c1ncn2CCC(=O)OC(C)(C)C (stereo not given)
inactive: [1] -27.6% | [2] 16.4% | [3] -21.6% | [4] -20.6% | [5] -1.85% | [6] -9.65%

O=c1nc2sc3ccccc3c(=O)n2[nH]1
inactive: [1] -39.6% | [2] -42% | [3] -2.85% | [4] 6.85% | [5] -12.2% | [6] -28.8%

CCCC(=O)OCCCCC1CCCO1 (stereo not given)
inactive: [1] 13.2% | [2] 3.6% | [3] 8.75% | [4] 14% | [5] 5.45% | [6] 11.6%

Cc1ccc(S(=O)CC(CF)OCn2cc(C)c(=O)[nH]c2=O)cc1 (stereo not given)
inactive: [1] 1.6% | [2] 6.65% | [3] -42.6% | [4] 10.2% | [5] -16.1% | [6] -53%

CSc1n[nH]c(N)c1C(=O)Nc1ccc(C)cc1
inactive: [1] 19.9% | [2] 10.8% | [3] 39.5% | [4] 22.4% | [5] 49.2% | [6] 10.6%

CCCCCCCCCCCCCCCCCCCCCCCC
inactive: [1] 0.1% | [2] 2.3% | [3] 18.7% | [4] -53% | [5] 21.7% | [6] -13.2%

CCN(CC)CCn1c2c3ccccc3ccc2c2oc(=O)c3ccccc3c21
inactive: [1] -13.8% | [2] 6.6% | [3] -14.1% | [4] 19.4% | [5] -7.5% | [6] 7.8%

CCOC1CS(=O)(=O)CC(OCC)O1 (stereo not given)
inactive: [1] 3.35% | [2] 6.05% | [3] 4.9% | [4] -30.6% | [5] -8.35% | [6] 13.8%

CCCCCCN(C(=O)Oc1ccccc1)C(C#N)c1ccccc1 (stereo not given)
inactive: [1] 0.1% | [2] 5.55% | [3] -16.8% | [4] -14.7% | [5] 1.75% | [6] -20.2%

COc1ccc(Nc2nc3c([nH]2)c(=O)n(C)c(=O)n3C)cc1
inactive: [1] -15.6% | [2] 5.1% | [3] -11.3% | [4] 6.9% | [5] -1.3% | [6] 13.3%

O=C(NC(Cc1ccc(O)cc1)C(=O)O)SCc1ccccc1 (stereo not given)
inactive: [1] -25.6% | [2] 21% | [3] 22.9% | [4] -52.5% | [5] 22.9% | [6] -12%
